Experimental data: PubChem BioAssay (Tox21)
Active and inactive are the calls of the source. Where a call stands in place of a potency, no number is given. The call rests on the fitted dose curve.

These compounds were tested against Acetylcholinesterase (Homo sapiens) (UniProt P22303) (assay: Acetylcholinesterase (AChE) small molecule antagonists: enzyme-based qHTS assay with human liver microsomes (AID 1347399; further: nearly all actives have a fitted effect of over 60% in size)). Settings: Potency: qHTS inhibition; series mostly up to 115 µM.
In short: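 Recombinant human AChE (50 mU/mL in the enzyme mix) and human liver microsomes (0.25 mg/mL final) were preincubated with compound and NADPH (0.25 mg/mL final) for 30 min at 37 C. Acetylthiocholine/DTNB was then added; thiocholine was read colorimetrically after 10 min at room temperature.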

Sequence of Acetylcholinesterase (Homo sapiens) (P22303 whole entry, looked up): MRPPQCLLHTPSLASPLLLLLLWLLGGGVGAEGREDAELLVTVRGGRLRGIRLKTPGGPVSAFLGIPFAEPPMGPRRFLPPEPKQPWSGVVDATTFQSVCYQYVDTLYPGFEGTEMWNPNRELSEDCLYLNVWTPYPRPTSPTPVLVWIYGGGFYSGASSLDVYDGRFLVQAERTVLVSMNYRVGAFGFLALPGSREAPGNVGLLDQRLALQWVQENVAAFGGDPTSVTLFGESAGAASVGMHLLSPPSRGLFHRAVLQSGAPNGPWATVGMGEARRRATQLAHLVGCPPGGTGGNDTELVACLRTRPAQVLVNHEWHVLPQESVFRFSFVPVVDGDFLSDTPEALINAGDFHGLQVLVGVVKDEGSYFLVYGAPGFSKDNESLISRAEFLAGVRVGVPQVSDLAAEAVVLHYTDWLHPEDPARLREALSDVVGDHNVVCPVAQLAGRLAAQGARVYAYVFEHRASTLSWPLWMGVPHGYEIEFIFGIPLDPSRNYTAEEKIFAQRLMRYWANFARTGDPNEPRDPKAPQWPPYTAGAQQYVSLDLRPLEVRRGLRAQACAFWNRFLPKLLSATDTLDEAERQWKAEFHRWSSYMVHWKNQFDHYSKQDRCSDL

Row | Structure (SMILES) | Potency
1 | N#CSCSC#N | inactive
2 | BrCBr | inactive
3 | ClC(Cl)=C(c1ccc(Cl)cc1)c1ccc(Cl)cc1 | inactive
4 | Clc1ccc(CSC(Cn2ccnc2)c2ccc(Cl)cc2Cl)cc1 (stereo unspecified) | inactive
5 | CC(Cl)CN(C)C (stereo unspecified) | inactive
6 | O=C1C=CC(=O)c2ccccc21 | inactive
7 | C[C@]12CC[C@H](O)C[C@H]1CC[C@@H]1[C@@H]2C[C@@H](O)[C@]2(C)[C@@H](C3=CC(=O)OC3)CC[C@]12O | inactive
8 | COc1ccc(OC)c(CC(C)N)c1 (stereo unspecified) | inactive
9 | CCCCOP(=O)(CCCC)OCCCC | inactive
10 | CC(C)(c1ccc(O)c(-c2ccccc2)c1)c1ccc(O)c(-c2ccccc2)c1 | inactive
11 | N#Cc1ccc(O)cc1 | inactive
12 | C1CCC2CCCCC2C1 (stereo unspecified) | inactive
13 | CC1(C)CC/C(=C/c2ccc(Cl)cc2)C1(O)Cn1cncn1 (stereo unspecified) | inactive
14 | CCCN(CC)CC1COC2(CCC(C(C)(C)C)CC2)O1 (stereo unspecified) | inactive
15 | Cc1ccc(CCl)cc1 | inactive
16 | CCc1ccccc1C | inactive
